In the library only some 2.9% were active in any assay of this set; here they are far more common.
S2 tox = Viability Counterscreen for Primary qHTS for Inhibitors of ATXN expression; S2 cells (HEK-293 line with an ATXN2-luciferase reporter) viability, CellTiter-Fluor protease fluorescence, 24 h; Potency, µM (top dose mostly 56.7 µM), actives largely listed as cytotoxic; 400,000 tested, 0.49% active; further: nearly all actives have a fitted effect of over 40% in size
ATXN2 expr inh = Primary qHTS for Inhibitors of ATXN expression. HEK-293 ATXN2-luciferase reporter, luminescence, 24 h. 360,000 tested, 0.72% active. Potency, µM (series often up to 57 µM), for the others: at the top dose activity change, negative = inhibition, usual class: inhibitors. AID 1745845, 2022; further: on the % scale 0 is the no-effect control and ±100 the full control effect; nearly all actives have a fitted effect of over 55% in size
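ATXN2-luciferase reporter cells (luciferase flanked by upstream and downstream ATXN2 gene portions) were treated 24 h at 37 °C with compounds at up to 57 uM. SteadyGlo luminescence gave expression; GF-AFC fluorescence gave viability.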
Nrf2 activator = qHTS of Nrf2 Activators | AREc32 ARE-luciferase reporter (MCF7-derived line), luminescence, 24 h | Potency, µM (top dose mostly 46.1 µM), for inactives: top-dose activation, actives largely listed as activators | 410,000 tested, 0.31% active | AID 624171, 2012; further: % of control where 0% means no effect; nearly all actives have a fitted effect of over 65% in size
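Luciferase luminescence (Steady-Glo, 30 min at room temperature) served as the read-out of ARE activation in AREc32 cells treated with compounds for 24 hr at 37 deg C.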
A549 viability = Nrf2 qHTS screen for inhibitors: counterscreen for cytotoxicity. A549 ARE-Fluc cells, CellTiter-Fluor viability, 18-24 h. Potency, µM (titrated, usually from 46 µM), for the others: at the highest dose activity change, negative = cytotoxicity, usual class: inhibitors. 390,000 tested, 0.16% active. AID 504648, 2011; further: on the % scale 0 is the no-effect control and ±100 the full control effect
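A549 ARE-Fluc cells in 5% FBS OPTI-MEM, 5000 cells/well, rested 2 h then exposed to compounds in concentration-response for 18-24 h at 37 °C. Viability by CellTiter-Fluor fluorescence (Ex 405/Em 525) after 30 min; luciferase luminescence (BugLite, 15 min, RT) read afterwards.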
Nrf2 block = Nrf2 qHTS screen for inhibitors | A549 ARE-Fluc reporter, luciferase luminescence, 18-24 h | Potency, µM (titrated, usually from 46 µM), for inactives: at the top dose activity change, negative = inhibition, most hits filed as inhibitors | 360,000 tested, 2.1% active; further: on the % scale 0 is the no-effect control and ±100 the full control effect; nearly all actives have a fitted effect of over 60% in size
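Quantitative HTS in A549 cells stably bearing an antioxidant response element-firefly luciferase construct. Inhibition of Nrf2-driven transcription was scored by luminescence after 18-24 h of compound exposure at 37 °C.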
* = called active by the depositor; i = inactive; ? = inconclusive; / = not tested or not shown; ! = a repeat was not active. The call rests on the fitted dose curve; in most records, active means well fitted curve in the direction sought with a large enough effect; inconclusive means small, poorly fitted or top-dose-only effect, or another doubt; inactive means no such curve, though single readings can be large; an effect the other way counts as inactive or inconclusive. Potency means the concentration at half of the fitted maximal effect.

SMILES	S2 tox	ATXN2 expr inh	Nrf2 activator	A549 viability	Nrf2 block
Cc1ccc(OCC(O)Cn2c(=N)n(CCN3CCCCC3)c3ccccc32)cc1 (stereo unspecified)	?	25µM*	4%	?	0%
COc1cccc(CNC(=O)CN2C(=O)CSc3ccc(S(=O)(=O)N(C)C)cc32)c1	i	9%	0%	7%	-7%
CC(C)=CCC/C(C)=C/CC/C(C)=C/CCC(=O)OC/C=C(\C)CCC=C(C)C	i	6%	/	/	/
Cc1cc(OC(C)C(=O)Nc2c(C(=O)c3ccc(F)cc3)oc3ccccc23)ccc1Cl (stereo unspecified)	i	10%	0%	2%	7%
O=S(=O)(O)CCSSCCS(=O)(=O)O	/	6%	/	/	/
O=C(c1n[nH]c2c1CCCC2)N1CCC(n2c(C3CCCO3)nc3ccccc32)CC1 (stereo unspecified)	i	/	/	/	/
Nc1ncnc2c1C(c1ccccc1)c1c(ccc3ccccc13)O2 (stereo unspecified)	i	35%	-2%	?	18µM*!
COc1cc2c(cc1O)CC[C@@H]1[C@@H]2CC[C@]2(C)[C@@H](O)CC[C@@H]12	?	-14%	0%	-12%	9.2µM*
Cc1cccc(CSC2=CS(=O)(=O)c3ccccc3N2)c1	i	-15%	0%	0%	?
c1nc(N2CCOCC2)c2c3c(sc2n1)CCCC3	i	-1%	-1%	3%	-15%
CCOC(=O)c1ccc(N2C(=O)C3C(C2=O)C(C(=O)c2ccc(Cl)cc2)N2CCCC32)cc1 (stereo unspecified)	i	8%	14µM*	-16%	14%
COC(=O)/C=C/c1ccc2c(c1)S(=O)(=O)N(Cc1ccc(OC)cc1)[C@H]2CC(=O)OC	i	-3%	18µM*	-5%	9%
Cc1cc(-c2ncc(CC(=O)Nc3ccc(-c4cnccn4)cn3)cc2C)ccn1	/	-18%	/	/	/
O=C(Nc1ccc2nc(SCC(=O)N3CCCC3)sc2c1)c1cccc(Br)c1	/	/	5%	-27%	18µM*
CC(C)(CNC(=O)c1cnn(-c2nccc(-c3ccccc3F)n2)c1C1CC1)N1CCOCC1	i	/	/	/	/
O=C(CSc1ncccn1)Nc1ccc(Cl)c(S(=O)(=O)N2CCOCC2)c1	i	-6%	0%	4%	-12%
O=[N+]([O-])c1ccc(N2CCN(C(=S)NCc3ccc(Cl)cc3)CC2)cc1	i	/	0%	?	16µM*
CSc1ccc2nnc(-c3ccc(C)cc3)n2n1	/	/	/	-16%	-21%
COc1ccc(C=Cc2cc(OC)c(OC)c(OC)c2)cc1NC(=O)[C@H](N)CO	/	-11%	/	/	/
C[C@@H]1CN(Cc2ccc3c(c2)CN(C(=O)c2ccc(Oc4ccccc4)o2)CCO3)C[C@H](C)O1	i	/	/	/	/
CC(C)[C@H](CO)N(Cc1cccc(F)c1)c1nc(Nc2cccc(Cl)c2)c2ncn(C(C)C)c2n1	?	-11%	0%	?	?
CC(C)NC(=O)Cn1ncn2c(cc3cc(F)ccc32)c1=O	i	9%	1%	-10%	-7%
COc1cccc(C(=O)Nc2nc(-c3ccc(S(=O)(=O)N4CCOCC4)cc3)cs2)c1	?	16µM*	0%	-18%	13µM*
Cc1ccc(-n2nnnc2SCC(=O)Nc2cccc(NC(=O)c3ccco3)c2)cc1C	i	-4%	2%	-2%	?
CC(Oc1ccc(F)cc1)C(=O)Nc1nc(-c2ccccn2)cs1 (stereo unspecified)	?	7.9µM*	9%	?	21µM*
SMILES	S2 tox	ATXN2 expr inh	Nrf2 activator	A549 viability	Nrf2 block
O=C(/C=C/c1ccc(S(=O)(=O)N2CCOCC2)cc1)Nc1cc(F)ccc1F	i	1%	9%	1%	-8%
COc1ccc(/C=N/OCC(=O)NC(c2ccccc2)c2ccccc2)cc1OC	i	-21%	5%	0%	5.8µM*
O=C(c1cc(-c2ccc(Br)cc2)n[nH]1)N1CCN(S(=O)(=O)c2ccc(Br)cc2)CC1	/	/	3%	-1%	-9%
COc1ccccc1C(=O)N1CCN(Cc2ccc3c(c2)OCO3)CC1	i	-10%	-1%	1%	21%
Cc1c2ccncc2cc2c1[nH]c1ccccc12	?	?	-1%	?	-24%
Cc1cccc2cc(-c3ccccc3)c(-c3ccccc3)c[n+]12	?	?	0%	-10%	23µM*
Cn1c(NC(=O)/C=C/c2c(F)cccc2Cl)cc(=O)n(C)c1=O	i	7%	?	7%	24%
Nc1nncn1C(=O)c1ccccc1Cl	i	4%	0%	-7%	-29%
CN(C)c1ccc(-c2nn3c(-c4cc(-c5ccccc5)n[nH]4)nnc3s2)cc1	/	/	/	2%	1%
CC(=O)O[C@]1(C(C)=O)CC[C@H]2[C@@H]3C=C(C)C4=CC(=O)CC[C@]4(C)[C@@H]3CC[C@@]21C	/	-13%	/	/	/
CC(=O)c1[nH]c(C)c(C(=O)N2CCCC(Nc3ccc(C(C)C)cc3)C2)c1C (stereo unspecified)	i	-10%	0%	?	15µM*
COCC1CCCN(c2nc(CN3CCN(C(=O)c4ccco4)CC3)nc3ccccc23)C1 (stereo unspecified)	i	/	/	/	/
Cc1ccc(C)c(N2CCN(C(=O)CCCOc3cc(=O)n(C)c4ccccc34)CC2)c1	?	?	0%	?	23µM*
CC(C(Sc1ccccc1N)c1ccccc1)[N+](=O)[O-] (stereo unspecified)	28µM*	?	28%	-4%	9%
O=S(=O)(NCCc1csc(-c2ccc(F)cc2)n1)c1ccc(Cl)cc1	?	16µM*	6%	-4%	/
OC(C1=CC(=Cc2ccncc2)c2ccccc21)c1ccncc1 (stereo unspecified)	i	23%	?	-21%	21µM*
CC(C)C[C@@H](C(=O)N[C@H](C(=O)OC1CCCC1)c1ccccc1)[C@H](O)C(=O)NO	/	22µM*	/	/	/
Cn1c(CCNC(=O)C2CC23CCN(C(=O)C2=CCCC2)CC3)nc2ccccc21 (stereo unspecified)	i	/	/	/	/
CCCOc1ccc(C(=O)Nc2nc(C)c(Cc3ccc4c(c3)OCO4)s2)cc1	?	/	-2%	-25%	?
COc1ccccc1NS(=O)(=O)c1cc(C(=O)NC2CCN(Cc3ccccc3)CC2)ccc1C	i	?	0%	?	5.8µM*
Cc1ccc(C)c(/C=N/Nc2ccccn2)c1	i	31%	8.9µM*	1%	?
CC(=O)Nc1ccc(NC(=O)c2ccc(S(=O)(=O)N(C)c3ccccc3)cc2)cc1	?	/	0%	1%	-22%
O=C(CCCN1C(=O)/C(=C/c2cccc(Br)c2)SC1=S)Nc1ccccn1	?	10µM*	4%	?	?
CN(Cc1ccccc1)C(=O)c1ccc(Nc2nc(C(N)COCc3ccccc3)cs2)nc1 (stereo unspecified)	?	?	-1%	/	/

High-throughput results (PubChem BioAssay)
